Here are results for 47 compounds from PubChem BioAssay AID504332 (National Center for Advancing Translational Sciences (NCATS), 2011).

Screen size: about 350,000 compounds; about 31,000 (8.9%) were called active. Entries that show only a call come without a potency. Not shown: some 15% with an inconclusive outcome. For the sample, actives were picked, then their nearest neighbours and some compounds at random. Unmarked numbers belong to inactive results. The call rests on the fitted dose curve; in most records, active means well fitted inhibition curve with a large enough effect; inconclusive means small, poorly fitted or top-dose-only effect; inactive means no such curve, though single readings can be large or run the other way.
Potency means the concentration at half of the fitted maximal effect.

For this assay, the target named is Histone-lysine N-methyltransferase EHMT2 (Homo sapiens) (UniProt Q96KQ7). Kind of assay: qHTS Assay for Inhibitors of Histone Lysine Methyltransferase G9a. Further: nearly all actives have a fitted effect of over 75% in size. The note with it: G9a H3K9 monomethylation, AlphaScreen, 2 h; series mostly up to 59 µM. From the text: Methylated lysines, on the N-terminal tails of histone proteins serve as epigenetic markers to recruit factors that can then modify local chromatin structure to lead to functional consequences. G9a and other members of the SUV39 family of the SET domain-containing superfamily of histone lysine methyltransferases (HMT) have been identified to specifically methylate Lys9 of histone H3 (H3K9). G9a catalyzes the mono- and di-methylation of H3K9 in mammalian euchromatic regions, where the resulting H3K9me2 is indicative of transcriptional repression. […] The inhibition of G9a will result in transcriptional activation and work synergistically with DNA methyltransferase and histone deacetylase inhibitors, to kill cancer cells. This qHTS assay for identification of G9a inhibitors is a chemiluminescence based AlphaScreen (PerkinElmer). Methylation of biotinylated-histone peptide is measured through specific antibody-based detection, in conjunction with streptavidin-coated donor and anti-IgG antibody-coated acceptor beads. The method is particularly well suited for detection of inhibitors acting by the desired histone peptide competitive mechanism and is applicable to testing other HMTs. Although AlphaScreen has significant advantages with its utility in a variety of epigenetic target assays, the primary screening data provided in this deposition should be used with caution due to the prevalence of screening artifacts. An AlphaScreen counterscreen is highly recommended to be run against any putative actives to eliminate non specific artifacts. Alternatively, one can use other AlphaScreen assays in PubChem to filter out promiscuous hits. Quinn et al. A chemiluminescence-based method for identification of histone lysine methyltransferase inhibitors. Mol Biosyst 6(5): 782-8. 2010. PMID: 20567762 [2] Baell,Holloway. New substructure filters for removal of pan assay interference compounds (PAINS) from screening libraries and for their exclusion in bioassays. J Med Chem. 53(7):2719-40. 2010. PMID: 20131845 NIH Molecular Libraries Probe Production Network [MLPCN] NIH Chemical Genomics Center [NCGC] Structural Genomics Consortium (SGC) NIH Grant: 5U54 MH084681-02
Sequence of Histone-lysine N-methyltransferase EHMT2 (Homo sapiens) (Q96KQ7 913-1193 limits assumed): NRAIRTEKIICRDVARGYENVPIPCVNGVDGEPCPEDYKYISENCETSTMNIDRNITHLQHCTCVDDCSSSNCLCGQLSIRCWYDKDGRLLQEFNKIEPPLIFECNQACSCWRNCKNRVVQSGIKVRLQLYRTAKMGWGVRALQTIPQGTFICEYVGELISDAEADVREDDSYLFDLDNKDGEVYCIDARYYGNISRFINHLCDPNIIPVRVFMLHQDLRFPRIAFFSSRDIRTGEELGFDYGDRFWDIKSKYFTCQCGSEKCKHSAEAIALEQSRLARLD
To each well of a 1,536w plate, 2ul of HMT enzyme (final 20nM) were added, using a nanoliter dispenser. The G9a- and GLP-inhibitor BIX-01294 (CID: 25150857) are used as an intraplate control, with a 16-point titration in duplicate. A Kalypsys pin-tool transferred 23nl of library compound solution in DMSO to each well. Following a 15 min incubation of enzyme with compounds at room temperature, 1ul mixture of b-H3K9 peptide substrate (final 500nM) and SAM cofactor (final 20uM) were added. Reactions were allowed to proceed at room temperature for 2 hours. Methylated b-H3K9 peptide product was detected with 0.5 ug/mL rabbit polyclonal anti-monomethyl histone H3K9 antibody (Abcam Inc., Cambridge, MA) and 20 ug/mL each streptavidin-coated donor and anti-rabbit IgG acceptor AlphaScreen beads. Antibody and beads were added in a 1ul dispense, for a final volume of 4ul, and plates were incubated, protected from the light, for 10 min at room temperature. Microplates were then read on an EnVision multilabel plate reader using the 1,536 plate HTS AlphaScreen aperture (excitation time 80 ms, measurement time 240 ms).
`COc1ccc(C)cc1NC(=O)C(=O)NCCc1sc(-c2cccc(C)c2)nc1C`: the Potency result is “inactive”. For the compound `CC(C)(C)N1C(=O)[C@H]2[C@@H](c3ccc(Br)cc3)N3C(=O)N(c4cccc(Cl)c4)C(=O)[C@@]3(C)[C@H]2C1=O`, the activity, negative = inhibition was -8.49% [at 2.33 µM]. `COc1ccc(C=Nc2cccc3ncccc23)cc1`: the Potency entry is “inactive”.

Consider `O=C(NCc1ccc(Cl)cc1)c1cc(=O)nc2sc(-c3ccccc3)nn12`, for which the Potency entry was “inactive”.

Take `CCN(CC(=O)Nc1cccc(S(N)(=O)=O)c1)Cc1nc2ccccc2c(=O)[nH]1`: the activity, negative = inhibition was -46.9% [at 102 µM]. Take `COC(=O)C1=C(O)/C(=C/c2ccc(OCC(=O)Nc3ccccc3)cc2)N=C1C`: the activity, negative = inhibition is 82.1% [at 102 µM]. Regarding `COc1ccccc1NC(=O)c1cc(S(=O)(=O)NCCc2ccccc2)ccc1F`, the Potency result is “inactive”. For the compound `O=C(COc1ccccc1[N+](=O)[O-])NC1CC1`, the Potency entry is “inactive”.

Consider `Cc1ccc(CN2CCN(Cc3cn(C)nc3-c3ccccc3)CC2CCO)o1` (configuration not stated), for which the activity, negative = inhibition is 2.66% [at 102 µM]. For the compound `Cc1ccc(CN2CCC(CNC(=O)c3cnn(-c4ccccc4Cl)c3C3CCN(C(=O)OC(C)(C)C)CC3)CC2)cc1`, the Potency entry is “inactive”. For the compound `C=CCn1c(SCC(=O)NCc2ccccc2)nnc1-c1cc(Br)ccc1O`, the Potency was 10 µM (active).

Take `Cc1ccc(C(=O)Nc2ncccc2C)cc1S(=O)(=O)N1CCOCC1`: the activity, negative = inhibition is 22.2% [at 12.7 µM].

For `CCc1ccc(S(=O)(=O)n2ccnc2)cc1`, the Potency result is “inactive”. Consider `COc1ccc(S(=O)(=O)NC(C)C(=O)Nc2cccc([N+](=O)[O-])c2)cc1` (configuration not stated), for which the Potency was 50.1 µM (active).

As to `COc1cc(C2C3C(=O)N(c4ccccc4)C(=O)C3ON2c2ccccc2)ccc1O` (configuration not stated), the Potency entry is “inactive”. For `CCCCn1c(N)c(N(CC(C)C)C(=O)c2ccc(-n3c(C)ccc3C)cc2)c(=O)[nH]c1=O`, the Potency was 56.2 µM (active). For `Cc1nn(CC(=O)N2CCN(c3cccc(C(F)(F)F)c3)CC2)c(=O)c2cc3sccc3n12`, the Potency result is “inactive”. Still for that read-out and setting: the value for `Cn1c(=O)cc(OCC(=O)N2CCN(c3ccccc3)CC2)c2ccccc21` was “inactive”; that for `Cn1c(SCC(=O)N2CCOCC2)nnc1-c1ccc(NC(=O)c2ccccc2F)cc1` was 50.1 µM (active). With `CC1CCc2sc(C(=O)NCC(c3ccco3)N3CCCCC3)cc2C1` (configuration not stated), the Potency entry is “inactive”. Regarding `Cc1cccn2c(=O)nc(SCC(=O)NCc3ccccc3Cl)nc12`, the Potency entry is “inactive”. In the case of `CCOc1ccc2nc(NCCNC(=O)C(C)(C)C)c(C)cc2c1`, the activity, negative = inhibition is 13.8% [at 102 µM].

On to `O=C(CNS(=O)(=O)c1ccccc1)N1CCN(C(=O)c2ccco2)CC1`, for which the Potency result was “inactive”. For `Cc1ccc(-c2nn(-c3ccccc3)cc2/C=C2\SC(=S)N(CCCCCC(=O)O)C2=O)o1`, the Potency was 3.98 µM (active). Consider `COc1ccccc1N1CC(C(=O)Nc2nnc(SCC(=O)NC(C)C)s2)CC1=O` (configuration not stated), for which the activity, negative = inhibition was 14.1% [at 12.7 µM]. Turning to `COc1cc(C(=O)N2CCN(C(=O)COc3cccc(C)c3)CC2)cc(OC)c1OC`, the Potency result was “inactive”. Same read-out and setting: to `Cc1nnc(NC(=O)c2ccc3nccnc3c2)s1` belongs 50.1 µM (active); to `Nn1c(SCC(=O)NC(=O)NC2CCCC2)nnc1-c1ccccc1F`, “inactive”; to `CCCN1CCN(CCCNC(=O)c2cnn(-c3ccc(C)cc3)c2-n2cccc2)CC1`, “inactive”. The same measure, in the same setting: the value for `O=C(Nc1ccc(OC(F)(F)F)cc1)c1cc2c(=O)n3ccccc3nc2s1` was “inactive”.

Regarding `CN1CCN(C(=O)CCc2nc(-c3ccc(Cl)cc3)no2)CC1`, the Potency entry is “inactive”. With `CCOCCCn1c(SCC(=O)Nc2ccc(CC)cc2)nc2ccccc2c1=O`, the Potency entry was “inactive”. On to `CCOC(=O)c1c(C)[nH]c(C)c1S(=O)(=O)N(C)CC(=O)N1CCN(c2ccccc2)CC1`, for which the Potency result was “inactive”. `COc1cc2ccccc2cc1C(=O)Nc1ccc(NC(=O)c2cccs2)cc1`: the activity, negative = inhibition is 28.3% [at 102 µM]. As to `COc1cc(C(=O)NCc2cc3cc(Cl)ccc3n2C)cc(OC)c1OC`, the Potency entry is “inactive”. For the compound `NS(=O)(=O)c1ccc(CNC(=O)c2cccc(Oc3ccccc3)c2)cc1`, the Potency entry is “inactive”.

As for `CN1/C(=C\C(=O)c2cccnc2Cl)C(C)(C)c2ccccc21`, the Potency result is “inactive”. `CCOC(=O)C1(CCOc2ccccc2)CCN(Cc2ccc(C#CCCO)cc2)CC1`: the activity, negative = inhibition is -13.7% [at 102 µM]. `Cc1ccccc1C(=O)NCC(c1ccco1)N1CCc2ccccc21` (configuration not stated): the activity, negative = inhibition was 12% [at 2.33 µM].

Take `CCOc1ccccc1NC(=O)Cn1c(=O)n(Cc2ccccc2)c(=O)c2c(C)c(C(=O)N(C)C)sc21`: the Potency result was “inactive”. Consider `COc1ccc(CCNC(=O)CCCn2c(=O)c3ccccc3n(Cc3ccc(C)cc3)c2=O)cc1OC`, for which the Potency entry is “inactive”. `Cc1ccc2cc(C#N)c(SCC(=O)NCC3CCCO3)nc2c1C` (configuration not stated): the Potency result was “inactive”. For the compound `COc1ccc(CCNC(=S)N2CCN(S(=O)(=O)c3ccc(Cl)cc3)CC2)cc1`, the Potency entry is “inactive”.

Consider `COc1cccc(-c2nc3n(n2)C(c2ccccc2Cl)C(C(N)=O)=C(C)N3)c1` (configuration not stated), for which the Potency result is “inactive”. As to `CN1CCN(c2oc(-c3ccc(COc4ccc(Cl)cc4)o3)nc2C#N)CC1`, the Potency was 11.2 µM (active). Take `COc1cccc(C(=O)Nc2ccc(N3CCCC3)cc2)c1`: the Potency is 4.47 µM (active). Turning to `O=C(Nc1cccnc1)c1cccc(S(=O)(=O)N2CCCC2)c1`, the Potency result is “inactive”.
